Broadly, the AC50 is the midpoint of the concentration-response curve, whichever way the signal moves.

The source made the active and inactive calls. The calls were made as follows: active = hit-call score of the fitted dose curve at least 0.9, where 1 is the maximum; inactive = score below 0.9.

The text below walks through data of PubChem BioAssay (EPA / NIEHS).

For assay [1], the target named is Transcription factor E2F1 (Homo sapiens) (UniProt Q01094). The experiment in a line: ATG_E2F_CIS: Attagene CIS-FACTORIAL HepG2 Assay for human E2F Transcription Factor 1 (AID 2282935). As to conditions: HepG2 Attagene cis-reporter, E2F reporter RNA transcripts; actives raise or lower the signal. In short, it runs like this:
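Fluorescent RT-PCR products, digested with HpaI for 2 h at 37 C, are separated by capillary electrophoresis. Source RNA comes from transfected HepG2 cultures treated for 24 h.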

The nature of assay [2]: ATG_E_Box_CIS: Attagene CIS-FACTORIAL HepG2 Assay for human Enhancer Box (E-box) (AID 2282936). As to conditions: HepG2 E-box cis-reporter transcription, actives raise or lower the signal. In short, it runs like this:
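Fluorescent reporter fragments separated by capillary electrophoresis gave the signal; mRNA came from HepG2 cells transfected with cis-element reporters and treated 24 h. Curves fitted bidirectionally relative to DMSO controls.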

Assay [3] is described as follows: ATG_M_61_CIS: Attagene CIS-FACTORIAL HepG2 Assay for M61 Transcription Factor (Internal Marker) (AID 2282937). Conditions: HepG2 Attagene CIS-FACTORIAL M61 internal marker reporter; actives raise or lower the signal. An outline of the steps: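 Endogenous transcription factor activity in HepG2 is read through transiently transfected cis-element reporter units. After 24 h dosing, RNA undergoes reverse transcription, PCR and primer extension with 6-FAM before capillary electrophoresis; DMSO-referenced bidirectional fit.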

Assay [4] in a line: ATG_EGR_CIS: Attagene CIS-FACTORIAL HepG2 Assay for human Early Growth Response 1 (EGR1) (AID 2282938). Conditions: HepG2 Attagene CIS-FACTORIAL EGR reporter mRNA; actives raise or lower the signal. In short, it runs like this:
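Activity is taken as induction or loss of reporter mRNA versus DMSO, fitted bidirectionally. Transcripts from cis-regulated reporter units in transiently transfected HepG2 were measured after 24 h by RT-PCR with capillary electrophoresis.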

A short description of assay [5]: ATG_M_19_CIS: Attagene CIS-FACTORIAL HepG2 Assay for M19 Transcription Factor (Internal Marker) (AID 2282939). Conditions: HepG2 Attagene CIS-FACTORIAL M19 internal marker reporter; actives raise or lower the signal. In short, it runs like this: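 HepG2 cells transiently transfected with cis-regulated multiplexed reporter units, dosed 24 h. Reporter mRNA quantified by RT-PCR and capillary electrophoresis; internal background marker fitted bidirectionally versus DMSO.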

A short description of assay [6]: ATG_ERE_CIS: Attagene CIS-FACTORIAL HepG2 Assay for Estrogen Response Element (ERE) (AID 2282940). As to conditions: HepG2 ERE cis-reporter, Attagene RNA transcript; actives raise or lower the signal. An outline of the steps:
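HepG2 cells transiently transfected with multiplexed cis-element reporter units, measuring endogenous transcription factor activity; ERE reporter mRNA quantified after 24 h exposure by RT-PCR, fluorescent labelling, HpaI digestion and capillary electrophoresis. Bidirectional change versus DMSO.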

The nature of assay [7]: ATG_Ets_CIS: Attagene CIS-FACTORIAL HepG2 Assay for human Erythroblast Transformation Specific (ETS) (AID 2282941). Conditions: HepG2 ETS cis-reporter transcription, actives raise or lower the signal. In short, it runs like this: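 Multiplexed reporter transcript profiling: HepG2, 24 h treatment, total RNA to cDNA, PCR, 6-FAM labelling, HpaI cut, capillary electrophoresis. Gain- or loss-of-signal fitted against DMSO.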

Assay [8] addresses Hepatocyte nuclear factor 3-beta (Homo sapiens) (UniProt Q9Y261). Put plainly: ATG_FoxA2_CIS: Attagene CIS-FACTORIAL HepG2 Assay for human Forkhead box A2 (FOXA2) (AID 2282942). Conditions: HepG2 cis-reporter transcription factor activity, 24 h; actives raise or lower the signal. An outline of the steps: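 Reporter transcript induction is measured by fluorescence after capillary electrophoresis of RT-PCR products from HepG2 cells exposed 24 h. Cis-regulated reporter units report endogenous factor activity; curves fitted both directions against DMSO.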

Assay [9] can be described thus: ATG_FoxO_CIS: Attagene CIS-FACTORIAL HepG2 Assay for human Forkhead box O (FoxO) (AID 2282943). As to conditions: HepG2 Attagene cis-reporter, FoxO element, mRNA; actives raise or lower the signal. An outline of the steps: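 Human hepatoma HepG2 cells carry transiently introduced reporter transcription units controlled by cis promoter elements. Chemical treatment lasted 24 h, and mRNA signal was compared with DMSO.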

Assay [10] is described as follows: ATG_GATA_CIS: Attagene CIS-FACTORIAL HepG2 Assay for human GATA Binding Protein (AID 2282944). Conditions: HepG2 GATA cis-element reporter, Attagene multiplex mRNA; actives raise or lower the signal. In short, it runs like this: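 HepG2 cells transiently transfected with multiplexed cis-element reporter units measure endogenous GATA activity; after 24 h compound exposure, reporter mRNA quantified by RT-PCR and capillary electrophoresis. Changes fitted in both directions vs DMSO.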

Assay [11] is described as follows: ATG_GLI_CIS: Attagene CIS-FACTORIAL HepG2 Assay for human Zinc Finger Protein GLI1 (AID 2282945). As to conditions: HepG2, Attagene cis-factorial reporter mRNA, GLI element; actives raise or lower the signal. An outline of the steps: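 Bidirectional curve fits relative to DMSO, using reporter mRNA levels from RT-PCR plus capillary electrophoresis. Cells were HepG2 transiently carrying cis-regulated reporter constructs, harvested 24 h after dosing.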

The nature of assay [12]: ATG_GRE_CIS: Attagene CIS-FACTORIAL HepG2 Assay for human Glucocorticoid Response Elements (GRE) (AID 2282947). As to conditions: HepG2 GRE cis-reporter, Attagene multiplex mRNA; actives raise or lower the signal. An outline of the steps:
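Multiplexed cis-reporter mRNA induction, HepG2, 24 h post-dose. RT-PCR, FAM-labelled, HpaI-digested amplicons by CE. Bidirectional fit vs DMSO.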

The nature of assay [13]: ATG_ISRE_CIS: Attagene CIS-FACTORIAL HepG2 Assay for human Interferon Regulatory Factor 1 (IRF1) binding to an Interferon-Stimulated Response Element (ISRE) (AID 2282948). Conditions: HepG2 ISRE cis-reporter (Attagene), mRNA transcription readout; actives raise or lower the signal. In short, it runs like this: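 Signal reflects induction or loss of ISRE-linked reporter mRNA in transiently transfected HepG2 cells after a 24 h treatment, detected by fluorescent RT-PCR fragments on capillary electrophoresis and normalised to DMSO.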

The nature of assay [14]: ATG_M_32_CIS: Attagene CIS-FACTORIAL HepG2 Assay for M32 Transcription Factor (Internal Marker) (AID 2282949).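 Also: background control marker of the multiplexed CIS panel rather than a real target.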 As to conditions: HepG2 Attagene cis-factorial M32 reporter, mRNA; actives raise or lower the signal. An outline of the steps: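 Transient MRTU transfection of HepG2; 24 h compound treatment; TriZol RNA, oligo(dT) RT, reporter PCR, 6-FAM primer extension, HpaI cut, CE. Gain/loss of signal vs DMSO.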

Assay [15] is described as follows: ATG_M_06_CIS: Attagene CIS-FACTORIAL HepG2 Assay for M06 Transcription Factor (Internal Marker) (AID 2282950). Conditions: HepG2 Attagene CIS-FACTORIAL M06 internal marker reporter; actives raise or lower the signal. In short, it runs like this:
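Internal background marker within multiplexed cis-reporter HepG2 system. Cells transiently transfected, dosed 24 h; reporter mRNA measured by RT-PCR, HpaI digestion and capillary electrophoresis. Bidirectional fit relative to DMSO.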

For assay [16], the target named is Hypoxia-inducible factor 1-alpha (Homo sapiens) (UniProt Q16665). Put plainly: ATG_HIF1a_CIS: Attagene CIS-FACTORIAL HepG2 Assay for human Hypoxia Inducible Factor 1 (HIF1A) (AID 2282951). As to conditions: HepG2 Attagene cis-factorial HIF1a reporter transcription; actives raise or lower the signal. An outline of the steps: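 Fluorescence intensity of capillary-separated, 6-FAM-labelled reporter amplicons gives mRNA induction in HepG2 cells carrying transfected cis-promoter reporter units; cells exposed 24 h, responses fitted up or down from DMSO.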

For assay [17], the target named is Heat shock factor protein 1 (Homo sapiens) (UniProt Q00613). Put plainly: ATG_HSE_CIS: Attagene CIS-FACTORIAL HepG2 Assay for human Heat Shock Transcription Factor 1 (HSE) (AID 2282953). As to conditions: HepG2 HSE cis-reporter, Attagene RNA transcription; actives raise or lower the signal. An outline of the steps:
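HepG2 cells transfected with cis-promoter reporter units sensing endogenous transcription factor activity; reporter mRNA quantified 24 h post-dose by RT-PCR and capillary electrophoresis of 6-FAM-labelled products. Bidirectional fitting against DMSO.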

Assay [18] is described as follows: ATG_MRE_CIS: Attagene CIS-FACTORIAL HepG2 Assay for human Metal Responsive Element (MRE) (AID 2282954). As to conditions: HepG2 MRE cis-reporter transcription, Attagene multiplex; actives raise or lower the signal. In short, it runs like this: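 Multiplexed cis-reporter assay in human HepG2 liver cells, 24 h incubation with test chemical. Reporter transcripts measured by RT-PCR and capillary electrophoresis; values from bidirectional curve fitting versus DMSO.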

A short description of assay [19]: ATG_PBREM_CIS: Attagene CIS-FACTORIAL HepG2 Assay for human Phenobarbital-responsive Enhancer Module (PBREM) (AID 2282955). Conditions: HepG2 PBREM cis-reporter, Attagene multiplexed transcription; actives raise or lower the signal. In short, it runs like this: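 Cells were transfected with cis-element reporter units and treated for 24 h, after which RNA was extracted and reporter transcripts measured by RT-PCR and capillary electrophoresis.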

Assay [20] addresses Hepatocyte nuclear factor 6 (Homo sapiens) (UniProt Q9UBC0). Put plainly: ATG_HNF6_CIS: Attagene CIS-FACTORIAL HepG2 Assay for human Hepatocyte Nuclear Factor 6 (HNF6) (AID 2282952). As to conditions: HepG2 Attagene cis-factorial HNF6 reporter transcription; actives raise or lower the signal. An outline of the steps: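 Endogenous factor activity read in transiently transfected HepG2 via promoter-regulated reporter transcripts. RNA harvested 24 h post-dosing, reverse-transcribed, PCR-amplified, FAM-labelled, HpaI-digested and resolved by capillary electrophoresis; fitted in both directions against DMSO.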

Sequence of Heat shock factor protein 1 (Homo sapiens) (Q00613 whole entry, looked up): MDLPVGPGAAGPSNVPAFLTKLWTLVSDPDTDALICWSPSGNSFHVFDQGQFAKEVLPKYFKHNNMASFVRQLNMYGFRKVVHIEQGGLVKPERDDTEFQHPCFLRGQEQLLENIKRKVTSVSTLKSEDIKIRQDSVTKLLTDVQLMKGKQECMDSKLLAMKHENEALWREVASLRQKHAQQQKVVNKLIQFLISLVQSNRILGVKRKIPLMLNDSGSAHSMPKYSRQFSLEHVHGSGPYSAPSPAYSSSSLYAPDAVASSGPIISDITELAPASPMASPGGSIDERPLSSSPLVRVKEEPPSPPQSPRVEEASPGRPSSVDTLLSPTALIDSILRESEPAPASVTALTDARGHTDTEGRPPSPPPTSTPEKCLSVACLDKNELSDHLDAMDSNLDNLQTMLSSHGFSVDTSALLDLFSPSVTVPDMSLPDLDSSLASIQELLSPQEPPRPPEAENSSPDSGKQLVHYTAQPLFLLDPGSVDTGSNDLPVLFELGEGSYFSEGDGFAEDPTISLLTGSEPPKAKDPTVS
Sequence of Transcription factor E2F1 (Homo sapiens) (Q01094 whole entry, looked up): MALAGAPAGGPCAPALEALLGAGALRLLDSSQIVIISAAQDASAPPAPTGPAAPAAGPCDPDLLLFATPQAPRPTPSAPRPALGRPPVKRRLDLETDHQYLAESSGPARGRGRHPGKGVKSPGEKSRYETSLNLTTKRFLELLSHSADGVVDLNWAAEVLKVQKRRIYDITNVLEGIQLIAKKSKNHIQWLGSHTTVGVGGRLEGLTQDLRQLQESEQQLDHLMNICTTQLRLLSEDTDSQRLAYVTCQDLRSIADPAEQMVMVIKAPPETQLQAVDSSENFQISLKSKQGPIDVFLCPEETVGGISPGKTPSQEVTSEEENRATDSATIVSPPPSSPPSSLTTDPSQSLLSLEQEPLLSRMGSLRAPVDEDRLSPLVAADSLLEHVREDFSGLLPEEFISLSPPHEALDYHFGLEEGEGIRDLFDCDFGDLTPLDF
Sequence of Hypoxia-inducible factor 1-alpha (Homo sapiens) (Q16665 whole entry, looked up): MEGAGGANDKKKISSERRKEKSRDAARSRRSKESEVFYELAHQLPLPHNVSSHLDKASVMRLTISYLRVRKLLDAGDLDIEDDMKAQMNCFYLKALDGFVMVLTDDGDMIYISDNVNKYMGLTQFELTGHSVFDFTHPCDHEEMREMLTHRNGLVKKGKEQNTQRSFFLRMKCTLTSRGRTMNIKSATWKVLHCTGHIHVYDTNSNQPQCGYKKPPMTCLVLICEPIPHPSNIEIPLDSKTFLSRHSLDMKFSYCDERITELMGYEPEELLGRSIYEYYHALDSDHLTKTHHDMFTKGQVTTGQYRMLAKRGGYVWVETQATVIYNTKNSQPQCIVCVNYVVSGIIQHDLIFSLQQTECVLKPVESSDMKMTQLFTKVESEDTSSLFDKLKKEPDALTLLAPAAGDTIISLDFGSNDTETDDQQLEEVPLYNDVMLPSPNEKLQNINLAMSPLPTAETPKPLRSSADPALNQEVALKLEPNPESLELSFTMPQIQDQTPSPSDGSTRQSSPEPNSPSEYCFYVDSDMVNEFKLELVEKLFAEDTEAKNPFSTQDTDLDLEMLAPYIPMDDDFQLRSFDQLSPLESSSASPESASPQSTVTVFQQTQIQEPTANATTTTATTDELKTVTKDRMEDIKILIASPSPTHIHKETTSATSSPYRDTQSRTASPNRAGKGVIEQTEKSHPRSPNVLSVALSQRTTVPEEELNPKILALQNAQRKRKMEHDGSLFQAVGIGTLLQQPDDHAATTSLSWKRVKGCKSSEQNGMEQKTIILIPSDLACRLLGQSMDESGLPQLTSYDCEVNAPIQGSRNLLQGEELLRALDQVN
Sequence of Hepatocyte nuclear factor 3-beta (Homo sapiens) (Q9Y261 whole entry, looked up): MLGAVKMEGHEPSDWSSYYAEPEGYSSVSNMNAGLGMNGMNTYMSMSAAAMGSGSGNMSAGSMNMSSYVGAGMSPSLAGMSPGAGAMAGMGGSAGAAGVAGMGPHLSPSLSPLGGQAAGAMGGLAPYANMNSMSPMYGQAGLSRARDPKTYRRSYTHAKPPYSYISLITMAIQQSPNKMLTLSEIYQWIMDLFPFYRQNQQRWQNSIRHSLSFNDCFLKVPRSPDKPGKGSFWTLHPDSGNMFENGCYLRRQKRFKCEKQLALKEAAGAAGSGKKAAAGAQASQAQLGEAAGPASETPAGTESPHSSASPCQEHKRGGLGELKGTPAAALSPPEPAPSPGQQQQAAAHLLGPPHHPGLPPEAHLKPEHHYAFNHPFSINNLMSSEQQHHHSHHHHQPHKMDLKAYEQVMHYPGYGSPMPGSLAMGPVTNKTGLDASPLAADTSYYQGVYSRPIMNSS
Sequence of Hepatocyte nuclear factor 6 (Homo sapiens) (Q9UBC0 whole entry, looked up): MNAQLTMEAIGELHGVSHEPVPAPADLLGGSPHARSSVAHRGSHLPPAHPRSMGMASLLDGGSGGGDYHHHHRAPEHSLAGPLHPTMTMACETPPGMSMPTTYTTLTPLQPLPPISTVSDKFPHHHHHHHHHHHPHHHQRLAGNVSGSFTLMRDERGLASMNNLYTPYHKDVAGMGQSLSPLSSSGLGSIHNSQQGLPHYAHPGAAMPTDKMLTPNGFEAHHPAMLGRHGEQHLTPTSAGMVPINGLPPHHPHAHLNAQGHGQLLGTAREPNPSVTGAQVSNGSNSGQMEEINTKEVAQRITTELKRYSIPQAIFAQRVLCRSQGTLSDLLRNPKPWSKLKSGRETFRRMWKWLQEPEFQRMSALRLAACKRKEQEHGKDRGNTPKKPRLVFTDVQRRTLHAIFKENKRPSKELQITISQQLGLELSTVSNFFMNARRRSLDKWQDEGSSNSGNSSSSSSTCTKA

`CCCCC(CC)C(=O)OCCOCCOCCOC(=O)C(CC)CCCC` (configuration not stated): the call in [1], in assay [2], in assay [3], in assay [4], in assay [5] and in [6] was inactive. For the same compound, the compound was classed as inactive in assay [7], in assay [8], in [9], in assay [10], in assay [11] and in [12]. In addition, the call in assay [13], in [14], in assay [15], in assay [16], in assay [17] and in [18] was inactive. Also, the outcome in [19] was inactive.

Turning to `CCc1ccc(O)c(C(C)(C)C)c1`, the outcome in assay [1], in assay [2], in assay [3], in assay [4], in [5] and in assay [6] was inactive. The compound was called inactive in assay [7], in assay [8], in assay [9], in assay [10], in assay [11] and in assay [12]. The outcome in assay [13], in [15], in assay [20] and in assay [17] was inactive. Also, the AC50 in assay [16] is 56.3 µM (active).

Turning to `CC(C)CCCCCCOC(=O)C1CCCCC1C(=O)OCCCCCCC(C)C` (configuration not stated), the compound was classed as inactive in [1], in [2], in [3], in [4], in assay [5] and in assay [6]. For the same compound, the outcome in assay [7], in assay [8], in assay [9], in assay [10], in assay [11] and in assay [12] was inactive. The result in assay [13], in assay [15] and in assay [16] was inactive.

For `CCOC(N)=O`, the compound was classed as inactive in assay [1], in [2], in assay [3], in assay [4], in assay [5] and in assay [6]. Moreover, the compound was called inactive in [7], in assay [8], in assay [9], in [10], in [11] and in [13]. For the same compound, the outcome in [14], in assay [15], in [16], in [20] and in assay [17] was inactive.

Turning to `NC(N)=O`, the result in assay [1], in [2], in assay [3], in assay [4], in [5] and in [6] was inactive. Also, the compound was called inactive in assay [7], in assay [8], in [9], in assay [10], in assay [11] and in [13]. Besides, the result in [14], in [15], in assay [16], in [20], in [17] and in assay [18] was inactive. The result in assay [19] was inactive.

In the case of `CCn1nc(C)c2c1C(=O)NCC(c1ccc(O)cc1)=N2`, the compound was classed as inactive in assay [1], in assay [2], in assay [3], in [4], in [5] and in assay [6]. The outcome in [8], in assay [9], in [10], in assay [11], in assay [12] and in [13] was inactive. For the same compound, the compound was called inactive in assay [14], in [15], in assay [16], in [20], in [17] and in [19].

Turning to `CCCCCCCCCC`, the result in assay [1], in [2], in [3], in assay [4], in assay [5] and in assay [6] was inactive. The compound was classed as inactive in assay [7], in [8], in assay [9], in assay [11], in [13] and in assay [14]. Further, the compound was called inactive in assay [15], in assay [16], in assay [20] and in [17]. Further, the AC50 in assay [10] was 0.033 µM (active).
